In PubChem BioAssay (Tox21):
Results filed as inconclusive are left out. Unmarked numbers belong to inactive results. Calls come from the whole dose curve; as a rule, active = well fitted cell-killing curve with a large enough effect in the repeat runs; inconclusive = weak or mixed curves; inactive = flat fitted curve, though single readings scatter.

experiment: qHTS RealTime-Glo MT Cell Viability Assay in HepG2 cells - 16 hour (AID 1224885); settings: RealTime-Glo luminescence; series mostly up to 76.8 µM; activity change, negative = cytotoxic: at the top concentration; note: nearly all actives have a fitted effect of over 50% in size
In short: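 Cells + NanoLuc/prosubstrate dispensed (600 cells/well) → 5 h at 37 C/5% CO2 → compounds in DMSO transferred → 40 h incubation at 37 C, luminescence read at 0, 8, 16, 24, 32, 40 h.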
% is set by controls: 0 for no effect and ±100 for the full control effect.

Compound | activity change, negative = cytotoxic
CCCC(=O)OCc1ccccc1 | 2.92%
CCCCCCCCC(=O)OCC(C)OC(=O)CCCCCCCC (centres undefined) | 2.98%
CC[C@H](NC(C)C)[C@H](O)c1ccc(O)c2[nH]c(=O)ccc12 | 3.33% [at 35.3 µM]
O=C(O)c1ccncc1 | 0.707%
CCCCCCCCOCCCN | -9.21%
COc1cc(CNC(=O)CCCC/C=C/C(C)C)ccc1O | 0.707%
C[C@H]1C[C@H]2[C@@H]3CCC4=CC(=O)C=C[C@]4(C)[C@@]3(F)[C@@H](O)C[C@]2(C)[C@@]1(O)C(=O)COP(=O)(O)O | -5.41%
CC(C)(C)N | 1.27%
CNc1ccccc1 | 0.376%
C=Cc1ccc(C=C)cc1 | 0.811%
C/C=C1\[C@H]2C=C(C)C[C@]1(N)c1ccc(=O)[nH]c1C2 | 0.119% [at 35.3 µM]
O=C1OC(=O)C2CC=CCC12 (centres undefined) | 1.02%
CC1(C)C(=O)NC(=O)N1CO | 1.52%
Nc1ccc(C(=O)Oc2ccccc2)c(O)c1 | -2.89% [at 35.3 µM]
COC(=O)/C=C/C(C)=C\C=C\C(C)=C\C=C\C=C(C)\C=C\C=C(C)\C=C\C(=O)O | -10.6%
O=c1[nH]nc(-c2ccc([N+](=O)[O-])o2)o1 | -7.82%
C/C(=C(\CCO)SS/C(CCO)=C(\C)N(C=O)Cc1cnc(C)nc1N)N(C=O)Cc1cnc(C)nc1N | 1.54% [at 35.3 µM]
O=[N+]([O-])c1cccc(I)c1 | 5.53%
CC(=O)Nc1ccccc1O | 0.33%
CC1(COc2ccc(CC3SC(=O)NC3=O)cc2)CCCCC1 (centres undefined) | -0.0401% [at 35.3 µM]

Compound | activity change, negative = cytotoxic
CC(=O)c1ccc(Cl)c(Cl)c1Cl | -0.0337%
CC(=O)Oc1cccc2c1C(=O)c1c(OC(C)=O)cc(C(=O)O)cc1C2=O | -4.87% [at 35.3 µM]
CC1=C(C)C(=O)C(C(CCCCCC(=O)O)c2ccccc2)=C(C)C1=O (centres undefined) | -14.5% [at 35.3 µM]
CO[C@@H]1COCC[C@@H]1N[C@@H]1CC[C@@](C(=O)N2CCc3ncc(C(F)(F)F)cc3C2)(C(C)C)C1 | 3.46%
O=C(NC1CCN(CCc2c[nH]c3ccccc23)CC1)c1ccccc1 | -7.13% [at 35.3 µM]
N#CCCCC(C#N)CCC#N (centres undefined) | -1.96%
C(/C=C/C=C/Nc1ccccc1)=Nc1ccccc1 | -3.36%
CCC(C)C1N=C(C)C(C)S1 (centres undefined) | 2.61%
Cc1cc(C)n(CO)n1 | 0.295%
CCOc1ccccc1O | -4.93%
CCC1=C(C)CN(C(=O)NCCc2ccc(S(=O)(=O)NC(=O)NC3CCC(C)CC3)cc2)C1=O (centres undefined) | -1.3% [at 35.3 µM]
O=C1c2ccccc2C(=O)c2c1ccc(O)c2O | -7.58% [at 35.3 µM]
CC(C)C/C=C(\C=O)c1ccccc1 | -3.91%
CC(C)=CCC[C@H](C)CCO | 1.77%
Cc1ccc(NC=O)c(C)c1 | -0.126%
NC(=O)c1cc[n+](CC2=C(C(=O)[O-])N3C(=O)[C@@H](NC(=O)Cc4cccs4)[C@H]3SC2)cc1 | 8.09% [at 35.3 µM]
[O-][n+]1ccc(Cl)cc1 | -1.03%
COc1ccc(/C=C/S(=O)(=O)NC(=O)c2ccc(C)cc2Cl)cc1 | 4.85%
CCC(C(=O)O)c1ccc(N2Cc3ccccc3C2=O)cc1 (centres undefined) | 0.829% [at 35.3 µM]
